TexasRed fluor – alters Texas Red total fluorescence, flagging assay interference | TRb/SRC2 Texas Red total fluorescence interference | Potency, µM (top dose mostly 106 µM), without a hit: at the highest dose fluorescence change, negative = quenching | actives 0.29% (n = 280,000) | AID 1479; active = well fitted curve in either direction with a large enough effect; inconclusive = small, poorly fitted or top-dose-only effect; also: potency is read from the fitted curve at half-maximal effect; % is scaled to controls: 0 for no effect and ±100 for the full control effect
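Human TRβ ligand-binding domain (0.6 uM) and Texas Red SRC2 peptide (20 nM) in Tris buffer with 1 uM T3 and 5% DMSO were incubated with pinned compound for 5 hr at ambient temperature. Total fluorescence was computed as S + 2P (555/632 nm).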
CXXC DNA block – blocks binding of human MLL CXXC domain to DNA; Q03164; MLL-CXXC / FITC-HOXA9 DNA fluorescence polarization; Potency, µM (series often up to 115 µM), for the others: at the top dose activity change, negative = inhibition, most hits filed as inhibitors; actives 0.037% (n = 290,000); active = well fitted inhibition curve with a large enough effect in the polarisation, with a control signal flat, not every such curve was filed as active; inconclusive = small, poorly fitted or top-dose-only effect, or effect the other way, or a change in a side signal; inactive = no such curve, though single readings can be large or run the other way; the % refers to the polarisation; also: potency is read from the fitted curve at half-maximal effect
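Purified MLL-CXXC (added from a 7 uM solution) was preincubated 5 min at ambient with pinned compounds in 50 mM Tris-HCl pH 7.5, 50 mM NaCl, 1 mM DTT, 0.05% BSA. Fluorescein-labeled HOX-A9 DNA (50 nM solution) followed, 30 min, then polarization read.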
Menin MLL FP TR – displaces Texas Red mutant MLL peptide from human menin; O00255; Menin + Texas Red MLL mutant peptide, fluorescence polarization; Potency, µM (series often up to 61.6 µM), for the others: top-dose FP activity change, negative = inhibition, actives largely listed as inhibitors; actives 0.23% (n = 270,000); active = well fitted inhibition curve with a large enough effect in the polarisation, with a control signal flat, not every such curve was filed as active; inconclusive = small, poorly fitted or top-dose-only effect, or effect the other way, or a change in a side signal; inactive = no such curve, though single readings can be large or run the other way; the % refers to the polarisation; also: potency is read from the fitted curve at half-maximal effect; % of control where 0% means no effect
TRb SRC2 PPI – inhibitors of human thyroid hormone receptor beta-SRC2 interaction. P10828. TRbeta-SRC2 peptide binding, fluorescence polarization; receptor liganded with 1 µM T3. Potency, µM (doses to about 106 µM), for the others: top-dose activity change, negative = inhibition, hits mostly inhibitors. actives 0.065% (n = 280,000). AID 1469; active = well fitted inhibition curve with a large enough effect; inconclusive = small, poorly fitted or top-dose-only effect, or effect the other way;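 also: potency is read from the fitted curve at half-maximal effect; plate controls were bound peptide for no effect and peptide without receptor for full effect; nearly all actives have a fitted effect of over 50% in size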
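Human TRb LBD (0.6 uM) plus Texas Red-labeled SRC2 peptide (20 nM), 1uM T3, 5% DMSO, 5 hr at ambient temperature. Decreased polarization (555/632 nm) flags inhibition; data normalized to free and bound peptide controls.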
Menin MLL FP FL – displaces fluorescein MLL peptide from human menin | 290,000 tested, under 10 active | FP activity change, % at 61.4 µM | AID 1766 | Fluorescence polarization, fluorescein-MLL peptide displacement from menin; active = well fitted curve in the direction sought with a large enough effect in the polarisation, not every such curve was filed as active; inconclusive = small, poorly fitted or top-dose-only effect, or effect the other way, or a change in a side signal; inactive = no such curve, though single readings can be large or run the other way; the % refers to the polarisation; also: % of control where 0% means no effect
* = called active by the depositor; u = inconclusive; x = no result shown; [ ] = remark or other dose. Sampled rows, rich in hits. Any-hit rate of the full collection: about 0.36%.

SMILES	TexasRed fluor	CXXC DNA block	Menin MLL FP TR	TRb SRC2 PPI	Menin MLL FP FL
CCOC(=O)c1ccccc1NC(=O)NC(C)c1c(-n2cccc2)sc(C)c1C (configuration not stated)	22.4µM*[quencher]	x	x	-14.3%	x
CC(C)=CC[C@@H](O)C1=CC(=O)c2c(O)ccc(O)c2C1=O	28.2µM*[quencher]	x	x	-2.9%	x
CN(C)c1ccc(N2CN=C3SCC(=O)N3C2)cc1	u	14.5%	8.9%	15.8µM*	2.6
NC(=O)COC(=O)c1cc([N+](=O)[O-])ccc1NCCO	-4.5%	8.0%	x	7.3%	-2.2
Cc1ccc(NC(c2nnc(-c3ccccc3)o2)c2ccccc2F)c([N+](=O)[O-])c1 (configuration not stated)	251µM*[quencher]	x	x	-21.4%	x
COc1ccccc1COCC(O)CNCCc1ccc(C(F)(F)F)cc1 (configuration not stated)	x	13.1%	22.4µM*	x	-7.4
COc1ccc(NC(=O)CSc2cc(-c3ccccc3)nc(C)n2)cc1	8.91µM*[quencher]	x	x	-25.9%	x
Cc1sc(-n2cccc2)c(C(C)NC(=O)Nc2ccccc2Cl)c1C (configuration not stated)	3.1%	x	x	3.7%	x
C=C(C)C(=O)OCCC[Si](OC)(OC)OC	2.5%[201 µM]	x	x	1.8%[201 µM]	x
CCCN1C(=O)/C(=C/c2c(NCCCOCC)nc3c(C)cccn3c2=O)SC1=S	-5.5%	u	8.91µM*	-5.6%	u
O=C1CCCC/C1=C\Nc1ccc(O)cc1	u	3.6%	31.6µM*	44.7µM*	0.5
Nc1ncc(S(=O)(=O)N2CCN(c3ccccc3)CC2)cn1	0.0056µM*[quencher]	x	x	-19.3%	x
COc1cccc(CNC(=O)CCc2cn(Cc3ccccc3Cl)c3ccccc23)c1	-2.9%	x	x	4.0%	x
O=C(Nc1ccc(F)cc1Cl)c1cnc(N2CCOCC2)c2ccccc12	11.2µM*[quencher]	x	x	-21.2%	x
O=C(Nc1cccc(Cl)c1)c1cc(-c2ccc3c(c2)OCCO3)on1	10µM*[quencher]	x	x	-10.3%	x
CC#CCN1c2ccccc2[C@]23C[C@@H](C(=O)OC)N(S(=O)(=O)CCCC)C2=NC(C(=O)OC)=C(C(=O)OC)[C@H]13	-2.3%[11.2 µM]	x	-0.4%[11.7 µM]	3.8%[11.2 µM]	-2.5[11.7 µM]
COC(=O)Cn1c(=O)c2c(nc3n2CCN3c2cccc(C)c2)n(C)c1=O	6.0%	x	x	10.5%	x
c1ccc(OCCOc2ccccc2)cc1	-3.6%[201 µM]	x	x	7.1%[201 µM]	x
Oc1ccc2ccccc2c1N=Nc1ccccc1	112µM*[fluorescent]	x	x	100µM*	x
Cc1ccc(C(=O)NC2=NC(c3ccc(C)cc3)CC(=O)N2)cc1 (configuration not stated)	251µM*[quencher]	x	x	-23.5%	x
COc1ccc(-c2cc(=O)c3ccc(F)cc3[nH]2)cc1	0.5%	x	50.1µM*	6.9%	-5.3[94.6 µM]
Cc1cc(NS(=O)(=O)c2ccc(NC(=O)c3ccccc3F)cc2)nc(C)n1	-0.3%	x	x	2.4%	x
COc1ccc(CNC(=O)CN2C(=O)c3cccnc3Oc3ccc(C)cc32)cc1	20µM*[quencher]	x	x	-22.5%	x
O=C(NCc1cccs1)c1ccc2c(c1)sc1nc(-c3ccccc3)cn12	u	x	x	-5.2%	x
Cc1ccc(S(=O)(=O)/N=C2\C=C(Nc3cccc(C(=O)O)c3)C(=O)c3ccccc32)cc1	x	u	u	x	-13.2
SMILES	TexasRed fluor	CXXC DNA block	Menin MLL FP TR	TRb SRC2 PPI	Menin MLL FP FL
C[C@]12C[C@@](C)(C=C1/C=C/c1ccc(F)cc1)C(=O)C[C@H]2c1ccc(F)cc1	-1.0%	x	19.0%	-6.2%	-0.6
O=C(OCCOCCOC(=O)c1ccccc1)c1ccccc1	3.5%[201 µM]	x	x	9.8%[201 µM]	x
COc1ccccc1CNC(=O)C(C)n1c(=O)cc(C(F)(F)F)c2c(C)nn(C)c21 (configuration not stated)	-3.3%	x	x	-10.5%	x
C=CCOc1nc(OCC=C)nc(OCC=C)n1	-1.4%[201 µM]	x	x	3.6%[201 µM]	x
Clc1cccc(CSc2nncn3c2cc2sccc23)c1	-1.0%	x	x	1.2%	x
COc1ccc(-n2cc(C(=O)OCc3ccc(F)c(F)c3)c3ccccc3c2=O)cc1	0.0794µM*[quencher]	x	x	-21.3%	x
CCCCOc1ccc(-c2c(C#N)c(N)nc(SCC(N)=O)c2C#N)cc1	1.4%	-5.9%	12.6µM*	1.4%	2.0
COc1ccc(C(=O)c2c(N)sc3c2CCN(C)C3)cc1	x	u	14.1µM*	x	u
Oc1ccc(Cl)cc1C1=NNC(c2cc(Br)cc3c2OCOC3)C1 (configuration not stated)	-1.7%	4.4%	10µM*	10.7%	14.1
CCNc1cc(N2CCN(C3CCCCC3)CC2)c2noc3c2c1C(=O)c1ccccc1-3	0.4%	x	x	-1.9%	x
CNC(=O)COc1ccc(Nc2nnc(-c3ccc(C)c(S(=O)(=O)NC(C)(C)C)c3)c3ccccc23)cc1	0.199µM*[quencher]	x	x	-8.3%	x
CCOC(=O)c1cn(CC)c2ccc(S(=O)(=O)N3CC(C)CC(C)C3)cc2c1=O (configuration not stated)	44.7µM*[fluorescent]	-16.6%	u	u	12.6
O=C1C(Cl)=C(NCCCO)C(=O)c2ccccc21	-1.9%	-5.5%	2.5%	-6.9%	9.6
COc1cccc(-n2ccn(CC(=O)Nc3ccccc3F)c(=O)c2=O)c1	0.9%	x	x	0.2%	x
COc1ccc(-c2nc(CNC(=O)Nc3ccccc3)c(C)o2)c(OC)c1	-0.4%	x	x	4.6%	x
O=C(CCS(=O)(=O)c1cccc2nonc12)Nc1ccc(F)cc1F	-2.9%	x	x	-5.3%	x
Cc1cc(F)ccc1S(=O)(=O)Nc1ccccc1C(=O)Nc1ccccc1-c1nc2ccccc2[nH]1	2.0%	6.5%	14.1µM*	4.0%	14.3
CC1=CN2C(=N)/C(=C/c3ccc([N+](=O)[O-])o3)C(=O)N=C2S1	44.7µM*[fluorescent]	u	22.7%	-7.4%	u
O=C(NCCO)c1ccc2nc(-c3ccco3)c(-c3ccco3)nc2c1	u	u	u	7.5%	-0.1
C(#Cc1ccccc1)C[N+]1(CC#Cc2ccccc2)CCCC1	2.2%	-0.7%	-11.6%	-12.2%	3.8
COC(=O)c1cc2oc3ccccc3c2n1Cc1ccc(C)cc1	-7.6%	x	x	0.4%	x
Oc1cccc2ccc[n+](CC(O)Cn3c4ccccc4c4ccccc43)c12 (configuration not stated)	0.891µM*[quencher]	6.7%	-17.7%	-11.6%	0.2
O=[N+]([O-])c1ccc2c(c1)Cc1ccccc1-2	-6.4%[201 µM]	x	x	4.8%[201 µM]	x
COc1cc2c(cc1OC)CN(C(=O)/C=C/c1cc(OC)c(OC)c(OC)c1)CC2	x	u	10µM*	x	0.4
O=C1CSC2=NCN(c3ccc4c(c3)OCO4)CN12	-0.1%	4.6%	-1.1%	-7.6%	-2.9
SMILES	TexasRed fluor	CXXC DNA block	Menin MLL FP TR	TRb SRC2 PPI	Menin MLL FP FL
C/C(=N\NC(=O)c1cc2ccccc2cc1O)c1ccccn1	x	-4.0%	x	x	x
CCc1nnc(SCc2cccc(Cl)c2)c2cc3sccc3n12	25.1µM*[quencher]	x	x	-15.4%	x
O=C1c2ccccc2-c2onc3c(NCCO)cc(NC4CCCCC4)c1c23	39.8µM*[fluorescent]	x	x	u	x
Cc1[nH][nH]c(=O)c1C(c1ccc(-c2ccc(F)cc2)o1)c1c(C)[nH][nH]c1=O	-5.5%	-13.9%	u	u	2.3
CCN(CC)C(=O)Cn1cc(SCC(=O)Nc2ccccc2F)c2ccccc21	-1.2%	x	x	-6.2%	x
CC1=C(C(=O)Nc2ccc(C)cc2C)C(c2ccccc2F)n2nc(SCC(=O)c3ccc(C)cc3)nc2N1 (configuration not stated)	0.0316µM*[quencher]	x	x	-17.7%	x
Cc1ccc(Nc2nnc(-c3cc4c(ccc5ccccc54)oc3=O)s2)cc1	0.0316µM*[quencher]	x	x	u	x

Assay outcomes (PubChem BioAssay)
